# Measured values from PubChem BioAssay AID1159580 (chemical genetic matrix, 2015).
# The whole screen tested about 5,500 compounds, of which about 2,000 (36%) were called active. Inconclusive results (about 18%) are left out. This is one part of the list. Unmarked numbers belong to inactive results. Rule as the data show it: active = normalized growth mostly below about 0.91 (no sharp cut-off); inconclusive = no clear call, values can overlap the other calls; inactive = mostly above about 0.92.
# Assay: chemical genetic growth profiling, strain panel (AID 1159580);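 also: tested at 20 µM; growth read once vehicle control cultures reached saturation at 30 °C; 1 = growth at the plate median or of vehicle wells; lower values mean less growth of the strain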
# Conditions: growth OD
compound,measurement,setting,value
CC[C@@H](C(=O)O)[C@@H]1O[C@@H]([C@@H](C)[C@H](O)[C@H](C)C(=O)[C@H](CC)[C@H]2O[C@]3(C=C[C@@H](O)[C@]4(CC[C@@](C)(C5CC[C@](O)(CC)[C@H](C)O5)O4)O3)[C@H](C)C[C@@H]2C)[C@@H](C)C[C@H]1C (stereo partly specified),normalized growth,"S. cerevisiae deletion strains, locus YAL013W, strain DEP1, active compounds read low",0.858 (active)
same,normalized growth,"S. cerevisiae deletion strains, locus YBR021W, strain FUR4, active compounds read low",0.168 (active)
same,normalized growth,"S. cerevisiae deletion strains, locus YBR229C, strain ROT2, active compounds read low",0.405 (active)
same,normalized growth,"S. cerevisiae deletion strains, locus YCL029C, strain bik1, active compounds read low",0.559 (active)
same,normalized growth,"S. cerevisiae deletion strains, locus YDL035C, strain GPR1, active compounds read low",0.478 (active)
same,normalized growth,"S. cerevisiae deletion strains, locus YDL074C, strain BRE1, active compounds read low",0.412 (active)
same,normalized growth,"S. cerevisiae deletion strains, locus YDL101C, strain DUN1, active compounds read low",0.214 (active)
same,normalized growth,"S. cerevisiae deletion strains, locus YDL134C, strain PPH21, active compounds read low",0.313 (active)
same,normalized growth,"S. cerevisiae deletion strains, locus YDL185W, strain tfp1, active compounds read low",0.993
same,normalized growth,"S. cerevisiae deletion strains, locus YDL192W, strain arf1, active compounds read low",0.0725 (active)
same,normalized growth,"S. cerevisiae deletion strains, locus YDR101C, strain arx1, active compounds read low",0.569 (active)
same,normalized growth,"S. cerevisiae deletion strains, locus YDR150W, strain NUM1, active compounds read low",0.426 (active)
same,normalized growth,"S. cerevisiae deletion strains, locus YDR162C, strain NBP2, active compounds read low",0.0697 (active)
same,normalized growth,"S. cerevisiae deletion strains, locus YDR318W, strain mcm21, active compounds read low",0.224 (active)
same,normalized growth,"S. cerevisiae deletion strains, locus YDR388W, active compounds read low",0.117 (active)
same,normalized growth,"S. cerevisiae deletion strains, locus YDR502C, strain sam2, active compounds read low",0.317 (active)
same,normalized growth,"S. cerevisiae deletion strains, locus YEL061C, strain CIN8, active compounds read low",0.724 (active)
same,normalized growth,"S. cerevisiae deletion strains, locus YER110C, active compounds read low",0.861 (active)
same,normalized growth,"S. cerevisiae deletion strains, locus YER155C, strain BEM2, active compounds read low",0.796 (active)
same,normalized growth,"S. cerevisiae deletion strains, locus YER167W, strain BCK2, active compounds read low",0.294 (active)
same,normalized growth,"S. cerevisiae deletion strains, locus YGL078C, strain dbp3, active compounds read low",0.378 (active)
same,normalized growth,"S. cerevisiae deletion strains, locus YGL086W, strain mad1, active compounds read low",0.331 (active)
same,normalized growth,"S. cerevisiae deletion strains, locus YGL248W, strain PDE1, active compounds read low",0.282 (active)
same,normalized growth,"S. cerevisiae deletion strains, locus YGR078C, strain PAC10, active compounds read low",0.621 (active)
same,normalized growth,"S. cerevisiae deletion strains, locus YGR135W, strain pre9, active compounds read low",0.781 (active)
same,normalized growth,"S. cerevisiae deletion strains, locus YGR229C, strain SMI1, active compounds read low",0.15 (active)
same,normalized growth,"S. cerevisiae deletion strains, locus YGR252W, strain gcn5, active compounds read low",0.312 (active)
same,normalized growth,"S. cerevisiae deletion strains, locus YHR030C, strain SLT2, active compounds read low",0.142 (active)
same,normalized growth,"S. cerevisiae deletion strains, locus YHR079C, strain IRE1 (second series), active compounds read low",0.39 (active)
same,normalized growth,"S. cerevisiae deletion strains, locus YHR094C, strain hxt1, active compounds read low",0.278 (active)
same,normalized growth,"S. cerevisiae deletion strains, locus YHR129C, strain ARP1, active compounds read low",0.209 (active)
same,normalized growth,"S. cerevisiae deletion strains, locus YHR200W, strain rpn10, active compounds read low",0.691 (active)
same,normalized growth,"S. cerevisiae deletion strains, locus YIL066C, strain RNR3, active compounds read low",0.385 (active)
same,normalized growth,"S. cerevisiae deletion strains, locus YIL073C, strain SPO22, active compounds read low",0.127 (active)
same,normalized growth,"S. cerevisiae deletion strains, locus YIL125W, strain kgd1, active compounds read low",0.12 (active)
same,normalized growth,"S. cerevisiae deletion strains, locus YIR030C, strain dcg1, active compounds read low",0.461 (active)
same,normalized growth,"S. cerevisiae deletion strains, locus YJL095W, strain BCK1, active compounds read low",0.232 (active)
same,normalized growth,"S. cerevisiae deletion strains, locus YJL134W, strain LCB3, active compounds read low",0.244 (active)
same,normalized growth,"S. cerevisiae deletion strains, locus YJL168C, strain set2, active compounds read low",0.448 (active)
same,normalized growth,"S. cerevisiae deletion strains, locus YJL187C, strain SWE1 (second series), active compounds read low",0.287 (active)
same,normalized growth,"S. cerevisiae deletion strains, locus YJR043C, strain POL32, active compounds read low",0.552 (active)
same,normalized growth,"S. cerevisiae deletion strains, locus YJR075W, strain HOC1, active compounds read low",0.6 (active)
same,normalized growth,"S. cerevisiae deletion strains, locus YKL009W, strain mrt4, active compounds read low",0.874 (active)
same,normalized growth,"S. cerevisiae deletion strains, locus YKL068W, active compounds read low",0.257 (active)
same,normalized growth,"S. cerevisiae deletion strains, locus YKL085W, strain MDH1 (second series), active compounds read low",0.164 (active)
same,normalized growth,"S. cerevisiae deletion strains, locus YKL085W, strain MDH1, active compounds read low",0.164 (active)
same,normalized growth,"S. cerevisiae deletion strains, locus YKL190W, strain CNB1, active compounds read low",0.295 (active)
same,normalized growth,"S. cerevisiae deletion strains, locus YKR001C, strain vps1, active compounds read low",0.0696 (active)
same,normalized growth,"S. cerevisiae deletion strains, locus YLR039C, strain RIC1, active compounds read low",0.115 (active)
same,normalized growth,"S. cerevisiae deletion strains, locus YLR058C, strain SHM2, active compounds read low",0.432 (active)
same,normalized growth,"S. cerevisiae deletion strains, locus YLR102C, strain apc9, active compounds read low",0.431 (active)
same,normalized growth,"S. cerevisiae deletion strains, locus YLR262C, strain YPT6, active compounds read low",0.125 (active)
same,normalized growth,"S. cerevisiae deletion strains, locus YLR268W, strain sec22, active compounds read low",0.291 (active)
same,normalized growth,"S. cerevisiae deletion strains, locus YLR330W, strain CHS5, active compounds read low",0.237 (active)
same,normalized growth,"S. cerevisiae deletion strains, locus YLR342W, strain FKS1 (second series), active compounds read low",0.2 (active)
same,normalized growth,"S. cerevisiae deletion strains, locus YLR371W, strain rom2, active compounds read low",0.147 (active)
same,normalized growth,"S. cerevisiae deletion strains, locus YLR418C, strain cdc73, active compounds read low",0.162 (active)
same,normalized growth,"S. cerevisiae deletion strains, locus YML016C, strain PPZ1, active compounds read low",0.402 (active)
same,normalized growth,"S. cerevisiae deletion strains, locus YML032C, strain rad52, active compounds read low",0.586 (active)
same,normalized growth,"S. cerevisiae deletion strains, locus YML124C, strain tub3, active compounds read low",0.385 (active)
same,normalized growth,"S. cerevisiae deletion strains, locus YMR078C, strain ctf18, active compounds read low",0.857 (active)
same,normalized growth,"S. cerevisiae deletion strains, locus YMR223W, strain ubp8, active compounds read low",0.465 (active)
same,normalized growth,"S. cerevisiae deletion strains, locus YMR263W, strain SAP30, active compounds read low",0.763 (active)
same,normalized growth,"S. cerevisiae deletion strains, locus YMR307W, strain GAS1, active compounds read low",0.129 (active)
same,normalized growth,"S. cerevisiae deletion strains, locus YNL067W, strain RPL9B, active compounds read low",0.629 (active)
same,normalized growth,"S. cerevisiae deletion strains, locus YNL128W, strain TEP1, active compounds read low",0.377 (active)
same,normalized growth,"S. cerevisiae deletion strains, locus YNL153C, strain GIM3, active compounds read low",0.31 (active)
same,normalized growth,"S. cerevisiae deletion strains, locus YNL233W, strain BNI4, active compounds read low",0.2 (active)
same,normalized growth,"S. cerevisiae deletion strains, locus YNL250W, strain rad50, active compounds read low",0.262 (active)
same,normalized growth,"S. cerevisiae deletion strains, locus YNL271C, strain bni1, active compounds read low",0.119 (active)
same,normalized growth,"S. cerevisiae deletion strains, locus YNL298W, strain CLA4, active compounds read low",0.111 (active)
same,normalized growth,"S. cerevisiae deletion strains, locus YNL307C, strain MCK1, active compounds read low",0.229 (active)
same,normalized growth,"S. cerevisiae deletion strains, locus YNL322C, strain KRE1, active compounds read low",0.262 (active)
same,normalized growth,"S. cerevisiae deletion strains, locus YNR052C, strain pop2, active compounds read low",0.241 (active)
same,normalized growth,"S. cerevisiae deletion strains, locus YOL006C, strain TOP1, active compounds read low",0.107 (active)
same,normalized growth,"S. cerevisiae deletion strains, locus YOL012C, strain htz1",0.22
same,normalized growth,"S. cerevisiae deletion strains, locus YOL147C, strain pex11, active compounds read low",0.338 (active)
same,normalized growth,"S. cerevisiae deletion strains, locus YOR061W, strain CKA2, active compounds read low",0.0978 (active)
same,normalized growth,"S. cerevisiae deletion strains, locus YOR069W, strain VPS5, active compounds read low",0.14 (active)
same,normalized growth,"S. cerevisiae deletion strains, locus YOR136W, strain idh2, active compounds read low",0.248 (active)
same,normalized growth,"S. cerevisiae deletion strains, locus YOR144C, strain elg1, active compounds read low",0.425 (active)
same,normalized growth,"S. cerevisiae deletion strains, locus YOR184W, strain ser1, active compounds read low",0.335 (active)
same,normalized growth,"S. cerevisiae deletion strains, locus YOR316C, strain cot1, active compounds read low",0.377 (active)
same,normalized growth,"S. cerevisiae deletion strains, locus YPL055C, strain LGE1, active compounds read low",0.174 (active)
same,normalized growth,"S. cerevisiae deletion strains, locus YPL241C, strain CIN2, active compounds read low",0.648 (active)
same,normalized growth,"S. cerevisiae deletion strains, locus YPR119W, strain clb2, active compounds read low",0.623 (active)
same,normalized growth,"S. cerevisiae deletion strains, locus YPR141C, strain kar3, active compounds read low",0.383 (active)
same,normalized growth,"S. cerevisiae deletion strains, locus YPR163C, strain tif3, active compounds read low",0.134 (active)
same,normalized growth,"S. cerevisiae deletion strains, locus YPR167C, strain met16, active compounds read low",0.427 (active)
same,normalized growth,"S. cerevisiae deletion strains, strain wtn01, active compounds read low",0.245 (active)
same,normalized growth,"S. cerevisiae strains, strain wild type, active compounds read low",0.27 (active)
